Source: PubChem BioAssay (NCI)
About 83,000 compounds went through this panel and 20% of them were active in at least one assay; those are over-represented in the sample as a whole.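 Growth was measured after 48 h exposure to one concentration of compound in 96-well plates. Values under 10 count as active.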 Calls of active or inactive are those of the source.

These compounds were tested on HL-60(TB) leukemia (assay: NCI-60 one-dose screen, 48 h (100 = growth as untreated, 0 = no growth, -100 = all killed)). Details: 10 µM unless noted.

| Compound | growth |
| --- | --- |
| C=CCSc1nnc(-c2ccc(C(C)(C)C)cc2)n1-c1cccc(C(F)(F)F)c1 | 5.96% (active) |
| O=c1cc(-c2ccc(OCc3ccccc3)cc2)oc2c(I)c(OCc3ccccc3)cc(OCc3ccccc3)c12 | 117% (inactive) |
| CCOC(=O)N[C@H]1CCc2cc(OC)c(OC)c(OC)c2-c2ccc(SC)c(=O)cc21 | -28.9% (active) |
| CCCOC(=O)N[C@H]1CCc2cc(OC)c(OC)c(OC)c2-c2ccc(SC)c(=O)cc21 | -39.7% (active) |
| COc1cc(C(=O)N2CCN(C(=O)c3cc(OC)c(OCc4ccccc4)cc3N)CC2)c(N)cc1OCc1ccccc1 | 112% (inactive) |
| C=Cc1nn2c(CCC(=O)c3nc4ccccc4[nH]3)nnc2s1 | 104% (inactive) |
| CCCCN(CCCC)CC(CN(CC)CC)OC(=O)Nc1ccccc1 (stereo not given) | 84.1% (inactive) |
| O=C(/C=C/C12c3ccccc3C(c3ccccc31)C1C(=O)NC(=O)C12)c1ccc(Br)cc1 (stereo not given) | 2.14% (active) |
| COc1ccc2nc3cc(Cl)ccc3c(N3CCN(c4ccnc(N5CCN(C)CC5)n4)CC3)c2c1 | 29.8% (inactive) |
| C=C(C)[C@H]1CC/C(C)=C/CC[C@]2(C)O[C@H]2CC/C(COC(C)=O)=C\C1=O | 117% (inactive) |
| N#Cc1c(-c2ccco2)nc2c(c(-c3ccccc3)nn2-c2ccccc2)c1-c1ccc(O)cc1 | 22.9% (inactive) |
| O=C(N/N=C/c1c(Cl)cccc1Cl)c1cccc(Nc2ccnc(C(F)(F)F)c2)c1 | 98.3% (inactive) |
| C=CCNc1ccccc1 | 125% (inactive) |
| O=c1c2ccccc2sc2c(NCCN3CCOCC3)nc3ccccc3c12 | 75.9% (inactive) |
| CC(C)CCc1nc2ccc(NCc3ccc(OCCN4CCC(C)CC4)cc3)cc2[nH]1 | 84.8% (inactive) |
| COc1cc(-c2csc(NC(=O)Nc3cc(Cl)cc(Cl)c3)n2)cc(OC)c1OC | 34.9% (inactive) |
| Fc1ccccc1C1c2ccccc2-c2nccn21 (stereo not given) | 76.5% (inactive) |
| O=C(N/N=C/c1ccc(OC(F)F)c(OC2CCCC2)c1)c1cnn2c1NC(c1ccccc1)C2 (stereo not given) | 100% (inactive) |
| O=C1c2cccc(NCCN=Cc3cc(O)ccc3O)c2C(=O)c2c(NCCN=Cc3cc(O)ccc3O)cccc21 | -72.5% (active) |
| C[C@]12CC[C@H](O)CC1=CC[C@@H]1[C@@H]2CC[C@]2(C)C(c3cccnc3)=CC[C@@H]12 | -25% (active) |

| Compound | growth |
| --- | --- |
| COc1ccc2nc3cc(Cl)ccc3c(NCCCNCCC(C)O)c2c1 (stereo not given) | -38.1% (active) |
| COc1ccc2c(c1)/C(=C1\S/C(=N/c3nnc(C)s3)NC1=O)C(=O)N2Cc1ccc(Cl)cc1 | 53.8% (inactive) |
| CCOC(=O)c1[nH]c(=O)c2c(C)nc(-c3ccccc3)cc2c1O | 111% (inactive) |
| CN(C)CCCn1c2c(c3cnccc3c1=O)C(=O)c1ccccc1-2 | 2.29% (active) |
| CC(C)=CCc1cc2c(cc1O)C1=C(C(=O)C3=C(C1=O)S(=O)(=O)CCN3)C(C=C(C)C)O2 (stereo not given) | -36% (active) |
| Clc1ccc(/C=C2\CCCC3C2=Nc2ccccc2NC3c2ccc(Cl)cc2)cc1 (stereo not given) | 73.9% (inactive) |
| Clc1ccc(Oc2ccc(Nc3ncnc4onc(-c5ccccc5)c34)cc2)c(Cl)c1 | 100% (inactive) |
| NC(CS/C(Cl)=C/Cl)C(=O)O (stereo not given) | 86.9% (inactive) |
| CCCCCCCCNC(=O)[C@@H](N)CSCOC(C)=O | 83.6% (inactive) |
| CC(C)=CCC[C@@H](C)[C@H]1CC[C@@]2(C)C3=C(CC[C@]12C)[C@@]1(C)CC[C@H](O)C(C)(C)[C@@H]1CC3 | 105% (inactive) |
| O=C1/C(=C/c2ccccc2F)CN(C(=O)C(Cl)Cl)C/C1=C\c1ccccc1F | -30.7% (active) |
| Cc1cc(=O)oc2cc(OCCn3c(C)nn(-c4ccc(Cl)cc4)c3=O)ccc12 | -5.7% (active) |
| COc1cc(C(=O)/C=C/c2c(C(F)(F)F)nc3ccccn23)cc(OC)c1OC | -9.98% (active) |
| CCN(CC)C12CCCCC1(C)C(C#N)(C#N)C(C#N)=C(N)O2 (stereo not given) | 72.5% (inactive) |
| Cc1ccc2nc(-c3ccc(N(C)C)c(Br)c3)cn2c1 | 36.8% (inactive) |
| O=C(O)c1ccc(-n2c(=O)c3ccccc3c3ccccc3c2=O)cc1 | 83.7% (inactive) |
| CC(=O)NNC(=O)c1sc(NC(C)=O)nc1C | 101% (inactive) |
| COc1ccc(C2SCC(=O)N2NC(=O)c2ccc(NC(=O)c3ccccn3)cc2)cc1OC (stereo not given) | 110% (inactive) |
| CC1(C)[C@@H](O)CC[C@]2(C)[C@H]3CC[C@@H]4[C@H]5[C@H](c6cn(-c7ccccc7)nn6)CC[C@]5(CO)CC[C@@]4(C)[C@]3(C)CC[C@@H]12 | 74.8% (inactive) |
| OCCNCCNc1c2ccccc2nc2ccccc12 | 86.2% (inactive) |
